Assay outcomes deposited in PubChem BioAssay by National Center for Advancing Translational Sciences (NCATS).
BCR signal inh = inhibitors of chronic active B-cell receptor signaling. hit rate 0.05% among 340,000. ABC-DLBCL IkBa-CBG/CBR reporter, luminescence ratio, 4 h. Potency, µM (doses to about 46.1 µM), for inactives: top-dose activity change, negative = inhibition, actives largely listed as inhibitors; active means well fitted inhibition curve with a large enough effect in the signal ratio, with a control signal flat, not every such curve was filed as active; inconclusive means small, poorly fitted or top-dose-only effect, or effect the other way, or a change in a side signal; the % refers to the signal ratio;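 further: potency means the concentration at half of the fitted maximal effect; plate controls were basal doxycycline-induced cells for no effect and cells given 10 µM MG132 for full effect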
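TMD8 human ABC-DLBCL cells with doxycycline-inducible IκBα–green luciferase fusion and unfused red luciferase, in 0.5% FBS medium; compounds up to 46 uM, 4 h at 37C. Green/red luminescence ratio, filter-overlap corrected, fitted to concentration-response curves.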
PI4K2A inh = inhibitors of human PI4K2A; Q9BTU6; purified PI4K2A, ADP-Glo luminescence, 1 h; active compounds read low; activity change, negative = inhibition, % at 76.9 µM; hit rate 0.13% among 420,000; in the data active means activity change below about -50%; inconclusive means mostly about -30% to -49%;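 further: -100% = wells without enzyme as full effect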
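In this quantitative HTS, ADP production by PI4K2A was quantified luminescently after 1 h at ambient temperature; 100 microM adenosine served as plate-quality control.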
PGK inhibitor = T. brucei PGK inhibition; PGK/GAPDH coupled, Kinase-Glo luminescence, 60 min; hit rate 0.043% among 380,000; Potency, µM (highest dose often 57.5 µM), for the others: at the top dose activity change, negative = inhibition, usual class: inhibitors; AID 602233; further: potency means the concentration at half of the fitted maximal effect; on the % scale 0 is the no-effect control and ±100 the full control effect; nearly all actives have a fitted effect of over 60% in size
Target sequence (P07378 whole entry, looked up): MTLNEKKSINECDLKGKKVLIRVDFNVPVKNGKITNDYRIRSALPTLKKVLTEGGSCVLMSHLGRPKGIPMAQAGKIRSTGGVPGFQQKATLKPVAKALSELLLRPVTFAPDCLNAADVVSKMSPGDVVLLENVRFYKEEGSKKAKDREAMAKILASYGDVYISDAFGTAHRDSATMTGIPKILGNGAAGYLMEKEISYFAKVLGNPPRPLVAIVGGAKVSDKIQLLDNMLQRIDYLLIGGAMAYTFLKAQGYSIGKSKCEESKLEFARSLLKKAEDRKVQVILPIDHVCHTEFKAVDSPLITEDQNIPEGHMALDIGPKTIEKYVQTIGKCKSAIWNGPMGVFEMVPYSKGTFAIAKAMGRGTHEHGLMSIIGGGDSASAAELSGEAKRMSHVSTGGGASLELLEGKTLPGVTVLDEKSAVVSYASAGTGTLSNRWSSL
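Luminescent ATP detection (Kinase-Glo Plus) follows a 60-minute room-temperature incubation, with wells lacking PGK as controls. Buffer: 100 mM TEA (pH 7.6), 5 mM MgCl2, 0.01% Tween-20. Coupling enzyme GAPDH (100 nM final) supplies unstable 1,3-BPG in-well.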
Pin1 inhibitor = inhibitors of human Pin1 | Q13526 | hit rate 0.009% among 390,000 | Pin1 FP peptide displacement, HiFluor488, 10 min | Potency, µM (doses to about 115 µM), for the others: top-dose activity, negative = inhibition, most hits filed as inhibitors; active means well fitted inhibition curve with a large enough effect in the polarisation, with a control signal flat, not every such curve was filed as active; inconclusive means small, poorly fitted or top-dose-only effect, or effect the other way, or a change in a side signal; inactive means no such curve, though single readings can be large or run the other way; the % refers to the polarisation; further: potency means the concentration at half of the fitted maximal effect; on the % scale 0 is the no-effect control and ±100 the full control effect
Target sequence (Q13526 whole entry, looked up): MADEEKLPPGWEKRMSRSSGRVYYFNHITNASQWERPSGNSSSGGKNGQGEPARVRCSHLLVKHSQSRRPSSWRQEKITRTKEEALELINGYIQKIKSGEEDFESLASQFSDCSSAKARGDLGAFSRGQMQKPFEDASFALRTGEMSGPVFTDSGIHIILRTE
Tb PFK inh-1 = inhibitors of T. brucei phosphofructokinase | O15648 | T. brucei PFK, ADP-Glo luminescence | Potency, µM (top dose mostly 57.5 µM), for inactives: top-dose activity, negative = inhibition, actives largely listed as inhibitors | hit rate 0.17% among 330,000 | AID 485367;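 further: potency means the concentration at half of the fitted maximal effect; 0% = uninhibited 1x PFK enzyme wells and -100% = no-enzyme wells; nearly all actives have a fitted effect of over 60% in size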
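Activity is normalized to no-enzyme wells (full inhibition) and 1.25 nM enzyme wells (no inhibition). Reaction: 0.5 mM F6P, 0.1 mM ATP, 45 min RT, ADP-Glo luminescence; concentration-response curves fitted and classed by quality.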
Tb PFK KinaseGlo = orthogonal confirmation of T. brucei phosphofructokinase inhibitors | shares compounds with Tb PFK inh-1 | Tb PFK enzyme, ATP depletion, Kinase-Glo Plus luminescence | Potency, µM (highest dose often 57.5 µM), inactives show at the highest dose inhibition | hit rate 47% among 1,100; calls by dose curve; further: potency means the concentration at half of the fitted maximal effect; nearly all actives have a fitted effect of over 60% in size
Tb PFK inh-2 = T. brucei PFK enzyme inhibition, hit validation. shares compounds with Tb PFK inh-1. purified T. brucei PFK, ADP-Glo luminescence, 45 min. Potency, µM (top dose mostly 57.5 µM), inactives show at the top dose activity change, negative = inhibition, actives largely listed as inhibitors. hit rate 41% among 1,100. AID 504637;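 further: potency means the concentration at half of the fitted maximal effect; plate controls were full PFK enzyme control for no effect and no enzyme control for full effect; nearly all actives have a fitted effect of over 60% in size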
Numbers without * were called inactive; i = inactive; ? = inconclusive; / = no result given. The list is not random: actives were taken first. Their share in the collection is about 0.34%. Unless noted, the call rests on the fitted dose curve; in most records, active means well fitted curve in the direction sought with a large enough effect; inconclusive means small, poorly fitted or top-dose-only effect, or another doubt; inactive means no such curve, though single readings can be large; an effect the other way counts as inactive or inconclusive.

SMILES	BCR signal inh	PI4K2A inh	PGK inhibitor	Pin1 inhibitor	Tb PFK inh-1	Tb PFK KinaseGlo	Tb PFK inh-2
Cc1ccc(OCC(=O)N(C)CC(=O)NCc2ccco2)c(Br)c1	2.7%	1.3	?	?	?	/	/
O=C(C(=O)N1CCOCC1)c1cn(CC(=O)N2CCc3ccccc3C2)c2ccccc12	-0.5%	0.0	-0.2%	-1.2%	?	?	?
C[C@]12CCC(=O)C=C1[C@@H]1C[C@@H]1[C@H]1[C@@H]3[C@@H]4C[C@@H]4[C@@]4(CCC(=O)O4)[C@@]3(C)CC[C@@H]12	/	-0.2	/	/	/	/	/
CC/C(=N/Nc1cccc(Cl)c1)c1cnnc(SC)n1	0.2%	-3.0	0.5%	8.8%	?	?	?
CCOc1c(N2CCOCC2)cnn(C)c1=O	/	-1.3	/	/	/	/	/
Nc1cccc(S(=O)(=O)N2CCN(S(=O)(=O)c3ccc4c(c3)OCCO4)CC2)c1	/	/	/	3.7%	/	/	/
NC(=O)C1CCN(c2nnc(-c3ccc(Br)cc3)s2)CC1	/	/	/	-1.5%	/	/	/
CC(=O)c1ccc(S(=O)(=O)N2CCN(CC(=O)Nc3ccc(Cl)c([N+](=O)[O-])c3)CC2)cc1	6.5%	0.5	-1.9%	0.3%	13.5µM*	?	?
CC(=O)c1cccc(OCC(=O)N(C)CC(=O)NCc2ccco2)c1	?	-26.8	14.1µM*	/	19µM*	2.39µM*	2.69µM*
COc1ccc(-n2nc(CCC(=O)N(C)O)cc2-c2ccc(Cl)cc2)cc1	/	0.9	/	/	/	/	/
COc1ccc(C(=O)CSc2nnc(CNc3ccc(F)cc3)o2)cc1	?	2.6	6.8%	-0.1%	16.9µM*	12µM*	23.9µM*
O=C(NN1C(=O)CSC1=S)C(=O)NN1C(=O)CSC1=S	7.9%	-13.7	-12.8%	/	?	?	-9.5%
O=C(COC(=O)c1cc(S(=O)(=O)N2CCc3ccccc3C2)ccc1Cl)NCc1ccco1	28.5%	?	-16.0%	?	-17.9%	/	/
Oc1ccc(C2C[C@H]3CC[C@@H]2C3)cc1O (some centres undefined)	-13.9%	6.2	2.9%	3.9%	?	12µM*	13.5µM*
CCCCC(O)/C=C(C)/C=C/C=C/C(=O)N1CCCC1=O (centres undefined)	/	-0.9	/	/	/	/	/
CC1CN(c2ccc([N+](=O)[O-])cc2Cl)CCN1 (centres undefined)	-5.6%	2.5	i	3.9%	9.53µM*	26.9µM*	30.1µM*
CCOc1ccc(C(=O)NCc2ccco2)cc1OCC	6.6%	4.2	-2.3%	-12.0%	-4.8%	/	/
O=c1[nH]c(=O)n([C@H]2O[C@H](CO)[C@@H](O)[C@@H]2O)cc1/C=C\Br	/	-0.4	/	/	/	/	/
Cc1ccc(NS(=O)(=O)c2cc3c(cc2C)NC(=O)CO3)cc1C	/	/	/	-1.0%	/	/	/
O=C(Cc1ccc(Br)cc1)Nc1ccc(S(=O)(=O)N2CCCC2)cc1	-9.8%	/	/	/	19µM*	10.7µM*	21.3µM*
CS(=O)(=O)Nc1cccc(-c2cc(F)c(S(=O)(=O)N3CCN(S(=O)(=O)c4ccc5c(c4)OCCO5)CC3)cc2F)c1	/	/	/	0.7%	/	/	/
CCN(CC)C(=S)Nc1ccc(Cl)c(Cl)c1	?	-1.9	-1.5%	2.0%	?	14.4%	-1.3%
O=C(NCCCCc1ccccc1)C1CCN(c2nc(-c3ccc(Br)cc3)cs2)CC1	/	/	/	41.1%	/	/	/
O=C1C(=Cc2ccco2)C(=O)c2ccccc21	10.0%	-11.8	-2.3%	-5.0%	6.7%	/	/
CC(C)(C)c1ccc(C(=O)CCCCl)cc1	/	-5.1	/	/	/	/	/
Cc1cc(NS(=O)(=O)c2ccc(NC(=O)COc3ccc(Cl)cc3Cl)cc2)no1	3.8%	0.3	-2.1%	2.4%	2.69µM*	1.51µM*	1.69µM*
